Where “and” joins values, the source holds several entries; their conditions need not be identical. Identical values can stand only once. Inconclusive results are not listed. A structure can be active in one record and inactive in another. Calls of active or inactive are those of the source. Unless noted, calls come from the whole dose curve; as a rule, active = well fitted curve in either direction with a large enough effect (not every such curve was filed as active); inconclusive = small, poorly fitted or top-dose-only effect, or another doubt; inactive = flat fitted curve, though single readings scatter.

Experiment [1] can be described thus: AP1 Signaling Pathway (AID 357). Note: % is set by controls: 0 for no effect and ±100 for the full control effect. The note with it: ME-180 (cervical carcinoma) AP-1-bla reporter, EGF-induced, beta-lactamase ratio, 5 h. In a few lines: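 AP-1-bla ME-180 cells with beta-lactamase reporter under AP-1 response element, stimulated with EC50 EGF; compounds titrated, 5 hours at 37 degrees Celsius. CCF4 read at 460/530 nm ratio; positive and negative modulators judged by AC50.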

Experiment [2] has as its target Cytochrome P450 1A2 (Homo sapiens) (UniProt P05177). Kind of experiment: p450-cyp1a2 (AID 410; calls by dose curve; note: potency is the fitted concentration of half-maximal effect;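 for activity change, negative = inhibition: -100% = full effect of reference inhibitor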). The note with it: recombinant CYP1A2, luciferin-ME demethylation, luminescence; series mostly up to 57 µM. In a few lines:
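O-Demethylation of luciferin 6' methyl ether by human CYP1A2 is monitored as luciferase luminescence. Substrate sits at Km (100uM); enzyme is 20nM. Values are scaled to 57 uM furafylline as maximal inhibition.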

Experiment [3] can be described thus: NFAT Signaling Pathway (AID 444).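 Note: carbachol stimulus at about its EC50 of 1 µM final; % is set by controls: 0 for no effect and ±100 for the full control effect.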 Particulars: Jurkat NFAT-bla M1, carbachol, beta-lactamase ratio, 5 h. In a few lines:
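Jurkat cells carrying an NFAT-driven β-lactamase reporter and co-transfected muscarinic M1 receptor were treated with compound plus carbachol (1 uM final, an EC50 level) for 5 h at 37 °C. CCF4 loading followed for 1 h at RT; 460/530 nm ratio gave %activity.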

The nature of experiment [4]: Cell Viability - Jurkat (AID 426;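 active = dose-dependent loss of cell ATP signal giving a full or clear fitted curve, ranked by lower potency value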; note: potency is the fitted concentration of half-maximal effect). The note with it: qHTS. In a few lines:
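Cells of the human T-cell leukemia line Jurkat (E6-1) are seeded at 5000 per well, treated with compound across a concentration range for 40 hours at 37 °C, then lysed with CellTiter-Glo; luminescence reports ATP.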
On the technique in general: In qHTS, concentration-response curves come from the screen itself.

Experiment [5] is described as follows: Cell Viability - SK-N-SH (AID 435; calls by dose curve;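 note: potency is the fitted concentration of half-maximal effect; compound exposure lasted 40 h at 37 °C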). Particulars: SK-N-SH neuroblastoma cell viability qHTS. In a few lines:
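SK-N-SH neuroblastoma cells (1500/well) treated 40 h at 37 °C in complete medium; viability read as cellular ATP by CellTiter-Glo luminescence. Normalized to DMSO and 100 uM tamoxifen; AC50 from Hill fits of qHTS concentration-response.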

The nature of experiment [6]: Cell Viability - BJ (AID 421; calls by dose curve;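 note: potency is the fitted concentration of half-maximal effect; cells exposed to compound for 40 hours at 37 °C before readout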). The note with it: BJ fibroblast viability, qHTS. The procedure, abridged:
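Normal human BJ foreskin fibroblasts, 1500/well in complete medium, treated 40 hr at 37 °C. Cellular ATP by CellTiter-Glo luminescence; normalized to DMSO and 100 uM tamoxifen, AC50 from Hill fit.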

Experiment [7] is described as follows: Cell Viability - Hek293 (AID 427;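 active = compounds whose dose-response curve shows a full or clear partial loss of cell viability, called from curve shape rather than a numeric limit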;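 note: potency is the fitted concentration of half-maximal effect; cells exposed to compound for 40 hours at 37 °C before reading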). The note with it: qHTS. In a few lines: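 HEK293 cells in complete medium were exposed to compound for 40 hr at 37 °C, then cellular ATP was read by CellTiter-Glo luminescence. Data were normalized to DMSO (basal) and 100 uM tamoxifen (100% inhibition), and AC50 came from Hill fits.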
Experiment [8] is described as follows: Cell Viability - HepG2 (AID 433; calls by dose curve;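 note: potency is the fitted concentration of half-maximal effect; potency for ATP loss meaning cytotoxicity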). The note with it: qHTS. In a few lines:
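HepG2 cells, 1500 per well, treated 40 hr at 37 °C in complete medium; viability from intracellular ATP by CellTiter-Glo luminescence. Normalized to DMSO and 100 uM tamoxifen; AC50 from Hill fit of qHTS concentration-response.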

Experiment [9] is described as follows: Cell Viability - MRC5 (AID 434; calls by dose curve;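 note: potency is the fitted concentration of half-maximal effect; potency reflects cytotoxicity seen as loss of intracellular ATP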). Particulars: MRC5 lung fibroblast viability, qHTS. In a few lines: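 Decrease in intracellular ATP, quantified by luciferase light output, reflects compound toxicity toward MRC5 cells exposed for 40 hr in complete culture medium. Concentration-response curves, scaled between DMSO and 100 uM tamoxifen, gave AC50 values.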

Cytochrome P450 1A2 (Homo sapiens), sequence (P05177 whole entry, looked up): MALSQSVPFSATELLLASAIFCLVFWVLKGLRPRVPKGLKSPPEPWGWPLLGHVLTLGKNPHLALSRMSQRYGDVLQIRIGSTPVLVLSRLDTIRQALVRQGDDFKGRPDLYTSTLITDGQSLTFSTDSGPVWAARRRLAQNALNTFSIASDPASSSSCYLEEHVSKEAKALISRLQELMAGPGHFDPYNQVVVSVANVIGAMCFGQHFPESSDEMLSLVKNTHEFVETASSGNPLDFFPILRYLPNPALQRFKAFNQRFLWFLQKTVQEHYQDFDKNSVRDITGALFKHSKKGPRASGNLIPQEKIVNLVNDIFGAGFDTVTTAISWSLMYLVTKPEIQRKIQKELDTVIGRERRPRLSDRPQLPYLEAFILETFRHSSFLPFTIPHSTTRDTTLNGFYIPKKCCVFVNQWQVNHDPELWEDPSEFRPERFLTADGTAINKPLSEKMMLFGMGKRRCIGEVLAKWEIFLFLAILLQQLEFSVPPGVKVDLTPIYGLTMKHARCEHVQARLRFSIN

Regarding `Brc1c(NC2=NCCN2)ccc2nccnc12`, the activity change, negative = inhibition in [1] (at 17.2 µM (top of the series)) was -0.374% (inactive); in experiment [1] (at 38 µM (top of the series)), 6.19% (inactive); in experiment [3] (at 17.2 µM (top of the series)), 15.8% (inactive); in experiment [3] (at 38 µM (top of the series)), 1.97% (inactive). For the same compound, the Potency entry in experiment [2] was “inactive”.
Take `O=C(CCCN1CCC(O)(c2cccc(C(F)(F)F)c2)CC1)c1ccc(F)cc1`: the values for the activity change, negative = inhibition in experiment [1] (at 38 µM (top of the series)) and in experiment [3] (at 38 µM (top of the series)) were 14.4% (inactive) and -2.13% (inactive), respectively. The Potency result in [2] is “inactive”.
Consider `COC(=O)[C@H]1[C@H]2C[C@@H]3c4[nH]c5cc(OC)ccc5c4CCN3C[C@H]2C[C@@H](OC(=O)c2cc(OC)c(OC)c(OC)c2)[C@@H]1OC`, for which the Potency in [4] is 35.9 µM (active); in [5], 46.3 µM (active).
Regarding `Cc1nnc(SCC2=C(C(=O)O)N3C(=O)[C@@H](NC(=O)Cn4cnnn4)[C@H]3SC2)s1`, the activity change, negative = inhibition in [1] (at 17.2 µM (top of the series)) is 6.59% (inactive); in experiment [3] (at 17.2 µM (top of the series)), -25% (inactive).
Taken in the same sequence, the figures for `CCCN(CCC)C(=O)C(CCC(=O)O)NC(=O)c1ccccc1` (configuration not stated) were 1.43% (inactive) and -1.88% (inactive).
In the case of `CN(C)CCCN1c2ccccc2Sc2ccc(C(F)(F)F)cc21`, in [2], the Potency is 1.58 µM (active) and 794 nM (active). For the same compound, in experiment [3] (at 17.2 µM (top of the series)), the activity change, negative = inhibition was -88.2% (active).
Consider `CCCCCCCC/C=C\CCCCCCCC(=O)NCc1ccc(O)c(OC)c1`, for which the Potency in experiment [2] is 20 µM (active).
On the same count and under the same terms, to `CN(C)CCN(Cc1cccs1)c1ccccn1` belongs “inactive and 12.6 µM (active)”.
For `C[C@]12CCC(=O)C=C1CC[C@@H]1[C@@H]2CC[C@@]2(C)[C@H]1CC[C@]2(O)C(=O)CO`, the activity change, negative = inhibition in experiment [1] (at 17.2 µM (top of the series)) is 14.7% (inactive); in experiment [3] (at 17.2 µM (top of the series)), 2.94% (inactive).
As for `CC1=C(C)C(=O)C(CCCCC#CCCCC#CCO)=C(C)C1=O`, the Potency in experiment [2] is 0.501 µM (active).
On to `COc1ccc(CN(CCN(C)C)c2ccccn2)cc1`, for which the Potency result in [2] is “inactive”. The Potency in experiment [6], in experiment [4], in experiment [7], in experiment [8], in experiment [9] and in experiment [5] was > 92 µM (inactive) each time. The activity change, negative = inhibition in experiment [3] (at 17.2 µM (top of the series)) is -25.9% (inactive) and -22.5% (inactive); in experiment [3] (at 38 µM (top of the series)), -21.9% (inactive).
Turning to `COCCCC/C(=N\OCCN)c1ccc(C(F)(F)F)cc1`, the activity change, negative = inhibition in experiment [1] (at 17.2 µM (top of the series)) was 14.9% (inactive); in [3] (at 17.2 µM (top of the series)), 24.5% (inactive).
On to `C=CCc1ccccc1OCC(O)CNC(C)C` (configuration not stated), for which the activity change, negative = inhibition in experiment [1] (at 17.2 µM (top of the series)) is 12.6% (inactive); in experiment [3] (at 17.2 µM (top of the series)), 5.58% (inactive).
With `CSc1ccc(C(=O)c2[nH]c(=O)[nH]c2C)cc1`, the results for the activity change, negative = inhibition in [1] (at 38 µM (top of the series)) and in experiment [3] (at 38 µM (top of the series)) were -4.8% (inactive) and -2.92% (inactive), respectively.
For the compound `CCOC(=O)c1cnc2c(cnn2CC)c1NN=C(C)C`, the Potency in experiment [2] was 501 nM (active) and 126 nM (active). The activity change, negative = inhibition in experiment [3] (at 38 µM (top of the series)) is 6.94% (inactive).
For the compound `CCc1cccc(N(C)C(N)=Nc2cccc3ccccc23)c1`, the activity change, negative = inhibition in [3] (at 38 µM (top of the series)) was -9.54% (inactive).
For the compound `CN1CCN(C2=Nc3ccccc3Oc3ccc(Cl)cc32)CC1`, the Potency in experiment [2] is 3.16 µM (active). Besides, the activity change, negative = inhibition in [3] (at 17.2 µM (top of the series)) is -75.6% (active).
Consider `Fc1ccc(C(c2ccc(F)cc2)N2CCN(C/C=C/c3ccccc3)CC2)cc1`, for which the values for the activity change, negative = inhibition in experiment [1] (at 17.2 µM (top of the series)) and in experiment [3] (at 17.2 µM (top of the series)) were -10.9% (inactive) and -88.5% (active), respectively.
With `COCCc1ccc(OCC(O)CNC(C)C)cc1` (configuration not stated), the activity change, negative = inhibition is 3.62% (inactive) in experiment [1] (at 17.2 µM (top of the series)) and -25.7% (inactive) in experiment [3] (at 17.2 µM (top of the series)).
Taken in the same sequence, the figures for `OC(CCN1CCCCC1)(c1ccccc1)C1CCCCC1` (configuration not stated) were 5.32% (inactive) and -77.3% (active).
